Experimental data from PubChem BioAssay AID2462 (Broad Institute, 2010).
Screen size: about 330,000 compounds; about 220 (0.067%) were called active.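 The calls were made as follows: active = over half of replicate activation scores above 10%, or exactly half above 10 with the replicate mean above 10; inconclusive = replicate mean below 10 yet half the replicates above 10; inactive = over half of replicates below 10.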 Only a selection was taken, and actives are over-represented in it overall.

test: inducers of caspase signal in A1-primed MEFs – cell-based, luminescence, HTS, A1 inhibitor project, primary screen (AID 2462); conditions: MEF A1-2A-BIM cells, Caspase-Glo 3/7 luminescence, 3 h; active compounds read high; percent of clofoctol response, vehicle zero; concentration not given here

Caspase activation, inactive:
O=C(NCc1ccccc1)C1=C[C@@H](C2CCCCC2)C[C@@H](OCc2ccc(CO)cc2)O1 1.39%, CSc1ccc(/C=C2\NC(=O)NC2=O)cc1 -0.861%, CC1CCc2[nH]c3ccc(C(=O)N(C)CC(=O)Nc4cccc(F)c4)cc3c2C1 (stereo not given) 0.268%, Cc1c(Cl)cccc1NC(=O)CSc1ccc(-c2cccnc2)nn1 0.424%, CC(=O)N(CN1C(=O)C2C3C=CC(C3)C2C1=O)c1cccc(Cl)c1 (stereo not given) 0.192%, COC(=O)Cn1cc(/C=C/[N+](=O)[O-])c2ccccc21 1.03%, NC(=O)C1CCCN(CC(=O)N2CCN(c3ccccc3)CC2)C1 (stereo not given) -0.0385%, CCOC(=O)c1cnc(-n2nc(C)cc2C)nc1NNc1cc(C)nc(-c2ccccc2)n1 -0.244%, COC(=O)c1ccc(/C=C/c2c(-c3ccc(OC)cc3)sc3ccccc23)cc1 0.0613%, O=C(NCCN1CCN(C(=O)c2cccc([N+](=O)[O-])c2)CC1)C(=O)NCc1ccc(Cl)cc1 -0.117%, Cc1cc(C)n(S(=O)(=O)c2cccc([N+](=O)[O-])c2)n1 0.962%, CCC(C)NC(=O)N[C@@H](CCSC)C(=O)O (stereo not given in full) 0.604%, O=c1c2ccccc2ccc2ccc(P(=O)(O)O)cc12 0.843%, CC(=O)Nc1ccc(C(=O)OCC(=O)Nc2ccc([N+](=O)[O-])cc2C(F)(F)F)cc1 0.347%, Cc1ccc2oc(C(=O)N3CCN(C)C[C@@H]3C(C)C)c(C)c2c1 -0.346%, CCOC(=O)CC1COCCN1C(=O)c1cc(COc2ccc(F)c(F)c2)on1 (stereo not given) -0.113%, Cc1cccc(N2CC(C(=O)Nc3ccccc3N3CCCC3)CC2=O)c1C (stereo not given) -0.198%, Cc1cc(NC(=O)CSc2nnc(-c3ccco3)n2N)no1 -0.817%, COc1ccc(OCC(=O)NN2Cc3ccccc3C2=N)cc1 1.26%, Cc1ccc(CNC(=O)C2CCCN2C(=O)NCc2ccccc2)cc1 (stereo not given) 0.299%, CCCS(=O)(=O)N1CCN=C1SCc1cccc(F)c1 -0.156%, N#CCSc1nc(-c2ccccc2)nc2ccc(F)cc12 1.31%, Cc1ccc2cc3cc(C(=O)N4CCCCCC4)oc3nc2c1 0.083%, O=C(COc1ccc([N+](=O)[O-])cc1Cl)Nc1ccc2[nH]c(=O)[nH]c2c1 -0.19%, O=C(NC(=S)Nc1ccc2oc(=O)ccc2c1)c1ccc(-c2cccc(Cl)c2Cl)o1 0.568%
